Experimental data: PubChem BioAssay (NCATS)
Records with an inconclusive call do not appear. Active and inactive are the calls of the source. Calls come from the whole dose curve; as a rule, active = well fitted inhibition curve with a large enough effect; inconclusive = small, poorly fitted or top-dose-only effect; inactive = flat fitted curve, though single readings scatter.

system: CRL-7250; test: qHTS assay to identify novel small-molecules to repurpose for Merkel cell carcinoma treatment (AID 1296009); conditions: MCC and control cell lines, CellTiter-Glo viability, 72 h; series mostly up to 92 µM; activity change, negative = cytotoxicity: at the top concentration; note: nearly all actives have a fitted effect of over 60% in size
Method in brief: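 72 hr, 37 degree celsius; NPC 8-pt / MIPE 11-pt dose response; compound pinned in DMSO; CellTiter-Glo, 10 min RT, luminescence; normalized to no-cell and DMSO controls.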

Row | SMILES | outcome
1 | Cn1c(SCC(=O)N2CCC[C@H]2C(=O)Nc2ccccc2-c2ccccc2)nc2ccccc21 | inactive
2 | CC1C(=O)OCC2=CCN3CCC(OC(=O)C(C)(O)C1(C)O)C23 (stereo not given) | inactive
3 | COc1cc(C2CC(=O)Nc3c2cc(Br)c2ccccc32)cc(OC)c1OC (stereo not given) | inactive
4 | Cc1cc(-c2nncc3c(C(C)(C)C)c(OCc4ncnn4C)nn23)no1 | inactive
5 | CC1(C)OC[C@H](NC(=O)Nc2ccc(Br)cc2Br)[C@H](c2ccccc2)O1 | inactive
6 | CC(=O)/C=C/C1(O)C(C)CC(O[C@@H]2O[C@H](CO)[C@@H](O)[C@H](O)[C@H]2O)CC1(C)C (stereo not given in full) | inactive [at 17.4 µM]
7 | CC1=C2C(=O)C=C(CO)C2C2OC(=O)C(CS(=O)(=O)O)C2C(OC(=O)Cc2ccc(O)cc2)C1 (stereo not given) | inactive [at 17.4 µM]
8 | OC[C@H]1O[C@@H](OCc2ccccc2)[C@H](O[C@@H]2OC[C@@H](O)[C@H](O)[C@H]2O)[C@@H](O)[C@@H]1O | inactive [at 17.4 µM]
9 | CC1=C(CO)CC(C(C)C2CCC3C4CC=C5CC(OC6OC(COC7OC(CO)C(O)C(O)C7O)C(O)C(O)C6O)CC(O)C5(C)C4CCC23C)OC1=O (stereo not given) | inactive [at 17.4 µM]
10 | CCC(C)C(=O)O[C@@H]1[C@@H](O)[C@@H](O[C@H]2O[C@H](CO)[C@@H](O)[C@H](O)[C@H]2O)O[C@H](CO)[C@H]1O (stereo not given in full) | inactive [at 17.4 µM]
11 | NC(=O)c1cccc2[nH]c(-c3ccc(C4CCCN4)cc3F)nc12 (stereo not given) | inactive
12 | CC(C)=C[C@@H]1[C@H](CO[C@@H]2O[C@H](CO)[C@@H](O)[C@H](O)[C@H]2O)C1(C)C | inactive
13 | CC1(C)CC[C@]2(C(=O)O)[C@H](O)C[C@]3(C)C(=CCC4[C@@]5(C)CC[C@H](O[C@@H]6O[C@H](CO[C@@H]7OC[C@H](O)[C@H](O)[C@H]7O[C@@H]7OC[C@H](O)[C@H](O)[C@H]7O)[C@@H](O)[C@H](O)[C@H]6O)C(C)(C)C5CC[C@]43C)[C@@H]2C1 (stereo not given in full) | inactive [at 9.27 µM]
14 | CC(NCc1ccc(OCc2cccc(F)c2)cc1)C(N)=O (stereo not given) | inactive
15 | COc1cc2ncnc(Nc3ccc(O)cc3)c2cc1OC | inactive
16 | N#CC(c1ccnc(OCc2ccc(CN3CCOCC3)cc2)n1)c1nc2ccccc2s1 (stereo not given) | inactive
17 | C=C(C)[C@@H]1CC[C@]2(C(=O)O)CC[C@]3(C)C(CCC4[C@]5(C)C(CC[C@]43C)C(C)(C)[C@@H](O)[C@@H]5C(=O)O)C12 (stereo not given in full) | inactive [at 17.4 µM]
18 | C/C=C(\C)C(=O)OC1C2(O)CC3=C4CC(=O)OC(c5ccoc5)C4(C)CCC3C(C)(C2=O)C(C(OC(C)=O)C(=O)OC)C1(C)C (stereo not given) | inactive [at 17.4 µM]
19 | O=C(/C=C/N1C[C@@H]2C[C@@H]1CN2c1ccccn1)c1ccccc1O | inactive
20 | CCOC(=O)COc1ccc2c(c1)C[C@@H](NC[C@H](O)c1cccc(Cl)c1)CC2 | inactive

Row | SMILES | outcome
21 | Nc1c(-c2ccccc2)nc(Cl)c2c(O)n[nH]c(=O)c12 | inactive
22 | C=C[C@@](C)(CCC=C(C)C)O[C@@H]1O[C@H](CO[C@@H]2OC[C@H](O)[C@H](O)[C@H]2O)[C@@H](O)[C@H](O)[C@H]1O | inactive [at 17.4 µM]
23 | COc1c2c(c(C)c3c1C(=O)OC3)OC1(C)CC(O)C34OC(O)(CCC3(C)C1C2)OC4(C)C (stereo not given) | inactive [at 17.4 µM]
24 | COc1cc(C2OCC3(O)C(c4ccc(O[C@@H]5O[C@H](CO)[C@@H](O)[C@H](O)[C@H]5O)c(OC)c4)OCC23O)ccc1O (stereo not given in full) | inactive [at 17.4 µM]
25 | CC1OC(OC2CCC3(C)C(CCC4(C)C3CC=C3C5CC(C)(C)CCC5(C(=O)OC5OC(CO)C(O)C(O)C5O)CCC34C(=O)O)C2(C)C)C(O)C(O)C1O (stereo not given) | inactive [at 17.4 µM]
26 | COc1cc(C2Oc3c(OC)cc(CCCO)cc3C2CO)ccc1O (stereo not given) | inactive
27 | CC12CC34C=CC(=O)C(C)(CCC(=O)O)C3C(CC1C4)O2 (stereo not given) | inactive
28 | COc1c(C(C)C)c(O)c(O)c2c1C(OC)[C@H]1OC(=O)[C@@]23CCCC(C)(C)[C@H]13 (stereo not given in full) | inactive
29 | COc1cc(/C=C/C(=O)O[C@H]2[C@@H]3C=CO[C@@H](O[C@@H]4O[C@H](CO)[C@@H](O)[C@H](O)[C@H]4O)[C@@H]3[C@@]3(CO)O[C@@H]23)ccc1O | inactive [at 17.4 µM]
30 | C/C1=C\CC[C@H](C)CCO[C@@H]2O[C@H](CO[C@@H]3OC[C@](O)(COC1=O)[C@H]3O)[C@@H](O)[C@H](O)[C@H]2O | inactive [at 17.4 µM]
31 | CON(C)C(=O)[C@H](O)[C@H](Cc1ccccc1)NC(=O)c1cc2cc(Cl)ccc2[nH]1 | inactive
32 | CC1CCC2(C)CCC3(C)C(=CCC4C5(C)CCC(O)C(C)(C(=O)O)C5CCC43C)C2C1C (stereo not given) | inactive [at 17.4 µM]
33 | O=C(O)c1cc(C(F)(F)F)ccc1N1CC[C@H](OCc2ccccn2)C1 | inactive
34 | CC(C)C(CO)Nc1nc(Nc2ccc(C(=O)O)c(Cl)c2)c2ncn(C(C)C)c2n1 (stereo not given) | inactive
35 | O=C(/C=C/c1ccc(O)cc1)OC[C@H]1O[C@@H](OC(=O)/C=C/c2ccccc2)[C@H](O)[C@@H](O)[C@@H]1O | inactive [at 17.4 µM]
36 | C[C@H](N)C(=O)N[C@@H](Cc1ccc(O)cc1)C(=O)N1CCC[C@H]1C(=O)NCC(=O)N[C@@H](CCCCN)C(=O)N[C@@H](Cc1ccccc1)C(N)=O | inactive [at 9.27 µM]
37 | CC12CCC3c4ccc(O)cc4CCC3C1CCC2OC1OC(C(=O)O)C(O)C(O)C1O (stereo not given) | inactive
38 | COc1cc(C[C@H]2COC(=O)[C@@H]2Cc2ccc(O)c(OC)c2)ccc1O | inactive
39 | COc1cc(C(C)=O)c(OC)c2c1OC(C)(C)C=C2 | inactive
40 | CC1(C)C2CC[C@]3(C)C(C(=O)C=C4[C@H]5C[C@@](C)(C(=O)O)CC[C@]5(C)CC[C@]43C)[C@@]2(C)CC[C@@H]1O (stereo not given in full) | inactive [at 17.4 µM]
